Records with an inconclusive call do not appear. Active and inactive are the calls of the source. Calls follow the shape of the dose curve; as a rule, active = well fitted curve in the direction sought with a large enough effect; inconclusive = small, poorly fitted or top-dose-only effect, or another doubt; inactive = no such curve, though single readings can be large; an effect the other way counts as inactive or inconclusive.
What was measured:
NIH3T3 = test: qHTS assay to identify novel small-molecules to repurpose for Merkel cell carcinoma treatment (AID 1296009); conditions: MCC and control cell lines, CellTiter-Glo viability, 72 h; at 44.8 µM (top of the series) unless noted; also: nearly all actives have a fitted effect of over 60% in size
Method in brief: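 72 hr, 37 degree celsius; NPC 8-pt / MIPE 11-pt dose response; compound pinned in DMSO; CellTiter-Glo, 10 min RT, luminescence; normalized to no-cell and DMSO controls.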

C33A = test: Primary qHTS to identify gynecologic anti-cancer compounds using libraries of approved drugs and bioactive compounds (AID 1345084); conditions: Gynecologic cancer cell panel viability, ATPlite luminescence, 48 h; series mostly up to 57.5 µM; also: % is scaled to controls: 0 for no effect and ±100 for the full control effect; nearly all actives have a fitted effect of over 55% in size
Method in brief: (§1)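 In this quantitative HTS, cell killing is estimated from loss of ATP-dependent luciferase light. Cells see five compound concentrations over a 48 h exposure.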

CAOV3 = test: as above; conditions: Gynecologic cancer cell panel viability, ATPlite luminescence, 48 h; series mostly up to 57.5 µM
Method in brief: as §1

CASKI = test: as above; conditions: Gynecologic cancer cell panel viability, ATPlite luminescence, 48 h; series mostly up to 57.5 µM
Method in brief: as §1

Es-2 = test: as above; conditions: Gynecologic cancer cell panel viability, ATPlite luminescence, 48 h; series mostly up to 57.5 µM
Method in brief: as §1

HeLa = test: as above; conditions: Gynecologic cancer cell panel viability, ATPlite luminescence, 48 h; series mostly up to 57.5 µM
Method in brief: as §1

Hek293T = test: as above; conditions: Gynecologic cancer cell panel viability, ATPlite luminescence, 48 h, control line for the selectivity index; series mostly up to 57.5 µM
Method in brief: as §1

JEG-3 = test: as above; conditions: Gynecologic cancer cell panel viability, ATPlite luminescence, 48 h; series mostly up to 57.5 µM
Method in brief: as §1

OV90 = test: as above; conditions: Gynecologic cancer cell panel viability, ATPlite luminescence, 48 h; series mostly up to 57.5 µM
Method in brief: as §1

PA-1 = test: as above; conditions: Gynecologic cancer cell panel viability, ATPlite luminescence, 48 h; series mostly up to 57.5 µM
Method in brief: as §1

SKOV3 = test: as above; conditions: Gynecologic cancer cell panel viability, ATPlite luminescence, 48 h; series mostly up to 57.5 µM
Method in brief: as §1

Tov-21-G = test: as above; conditions: Gynecologic cancer cell panel viability, ATPlite luminescence, 48 h; series mostly up to 57.5 µM
Method in brief: as §1

Tov112D = test: as above; conditions: Gynecologic cancer cell panel viability, ATPlite luminescence, 48 h; series mostly up to 57.5 µM
Method in brief: as §1

CC(C)(O)c1ccc2c(c1)C(=O)C[C@H]1[C@](C)(C(=O)O)CCC[C@]21C
inactive: outcome (NIH3T3) | Potency (C33A) | Potency (CAOV3) | outcome (CASKI) | Potency (Es-2) | Potency (HeLa) | Potency (Hek293T) | Potency (JEG-3) | Potency (OV90) | Potency (PA-1) | Potency (SKOV3) | Potency (Tov-21-G) | Potency (Tov112D)

CCOC(=O)C(CCc1ccccc1)NC(C)C(=O)N1Cc2ccccc2CC1C(=O)O (stereo not drawn)
inactive: outcome (NIH3T3) | Potency (C33A) | Potency (CAOV3) | outcome (CASKI) | Potency (Es-2) | Potency (HeLa) | Potency (Hek293T) | Potency (JEG-3) | Potency (OV90) | Potency (PA-1) | Potency (SKOV3) | Potency (Tov-21-G) | Potency (Tov112D)

COC(=O)C1(C)CCCC2(C)c3ccc(C(C)C)cc3C(O)C(O)C12 (stereo not drawn)
inactive: outcome (NIH3T3) | Potency (C33A) | Potency (CAOV3) | outcome (CASKI) | Potency (Es-2) | Potency (HeLa) | Potency (Hek293T) | Potency (JEG-3) | Potency (OV90) | Potency (PA-1) | Potency (SKOV3) | Potency (Tov-21-G) | Potency (Tov112D)

C/C=C(\C)C(=O)OC[C@H]1O[C@@H](O[C@H]2[C@@H](O[C@H]3O[C@H](COC(=O)/C(C)=C/C)[C@@H](O)[C@H](O)[C@H]3O[C@@H]3O[C@H](COC(=O)/C(C)=C/C)[C@@H](O)[C@H](OC(=O)/C(C)=C/C)[C@H]3O)O[C@H](COC(=O)/C(C)=C/C)[C@@H](O)[C@@H]2O)[C@H](O)[C@@H](O)[C@@H]1O
inactive: outcome (NIH3T3) inactive [at 9.27 µM] | activity change, negative = cytotoxicity (C33A) -2.71% [at 11.6 µM] | activity change, negative = cytotoxicity (CAOV3) -1.73% [at 11.6 µM] | activity change, negative = cytotoxicity (CASKI) 3.51% [at 11.6 µM] | activity change, negative = cytotoxicity (Es-2) 2.21% [at 11.6 µM] | activity change, negative = cytotoxicity (HeLa) -5.02% [at 11.6 µM] | activity change, negative = cytotoxicity (Hek293T) -12.9% [at 11.6 µM] | activity change, negative = cytotoxicity (JEG-3) -4.46% [at 11.6 µM] | activity change, negative = cytotoxicity (OV90) -7.83% [at 11.6 µM] | activity change, negative = cytotoxicity (PA-1) 0.401% [at 11.6 µM] | activity change, negative = cytotoxicity (SKOV3) -1.49% [at 11.6 µM] | activity change, negative = cytotoxicity (Tov-21-G) -1.7% [at 11.6 µM] | activity change, negative = cytotoxicity (Tov112D) 6.68% [at 11.6 µM]

C[C@H]1/C=C/C=C/C=C/C=C/C=C/[C@@H](O)[C@H](C(=O)O)[C@H](O)C[C@H](O)CCC[C@H](O)C[C@H](O)C[C@H](O)[C@@H](C)C(=O)O[C@@H]1C
inactive: outcome (NIH3T3) inactive [at 17.4 µM] | Potency (C33A) | Potency (CAOV3) | outcome (CASKI) | Potency (Es-2) | Potency (HeLa) | Potency (Hek293T) | Potency (JEG-3) | Potency (OV90) | Potency (PA-1) | Potency (SKOV3) | Potency (Tov-21-G) | Potency (Tov112D)

C/C=C(\C)C(=O)OC1CC2C(CC=C3CC(OC4CC(OC)C(OC5CC(OC)C(OC6CC(OC)C(OC7CC(OC)C(OC8CC(OC)C(OC9OC(CO)C(O)C(O)C9O)C(C)O8)C(C)O7)C(C)O6)C(C)O5)C(C)O4)CCC32C)C2(O)CCC(C(C)=O)C12C (stereo not drawn)
inactive: outcome (NIH3T3) inactive [at 9.27 µM] | activity change, negative = cytotoxicity (C33A) 4.48% [at 6.55 µM] | activity change, negative = cytotoxicity (CAOV3) -9.87% [at 6.55 µM] | activity change, negative = cytotoxicity (CASKI) -6.32% [at 6.55 µM] | activity change, negative = cytotoxicity (Es-2) 2.25% [at 6.55 µM] | activity change, negative = cytotoxicity (HeLa) 6.7% [at 6.55 µM] | activity change, negative = cytotoxicity (Hek293T) -0.353% [at 6.55 µM] | activity change, negative = cytotoxicity (JEG-3) 3.01% [at 6.55 µM] | activity change, negative = cytotoxicity (OV90) -1.21% [at 6.55 µM] | activity change, negative = cytotoxicity (PA-1) -0.231% [at 6.55 µM] | activity change, negative = cytotoxicity (SKOV3) -2.08% [at 6.55 µM] | activity change, negative = cytotoxicity (Tov-21-G) 2.5% [at 6.55 µM] | activity change, negative = cytotoxicity (Tov112D) -1.72% [at 6.55 µM]

CCC(CC)CC1(C(=O)Nc2ccccc2SC(=O)C(C)C)CCCCC1
inactive: outcome (NIH3T3) | Potency (C33A) | Potency (CAOV3) | outcome (CASKI) | Potency (Es-2) | Potency (HeLa) | Potency (Hek293T) | Potency (JEG-3) | Potency (OV90) | Potency (PA-1) | Potency (SKOV3) | Potency (Tov-21-G) | Potency (Tov112D)

C/C(=C\CCC1(C)C2CC3C(C2)C31C)C(=O)O (stereo not drawn)
inactive: outcome (NIH3T3) | Potency (C33A) | Potency (CAOV3) | outcome (CASKI) | Potency (Es-2) | Potency (HeLa) | Potency (Hek293T) | Potency (JEG-3) | Potency (OV90) | Potency (PA-1) | Potency (SKOV3) | Potency (Tov-21-G) | Potency (Tov112D)

CC1OC(O[C@@H]2[C@@H](O)[C@H](OC(=O)[C@]34CCC(C)(C)C[C@H]3C3=CCC5[C@@]6(C)CC[C@H](O[C@@H]7O[C@H](C(=O)O)[C@@H](O)[C@H](O[C@@H]8OC[C@@H](O)[C@H](O)[C@H]8O)[C@H]7O[C@@H]7O[C@H](CO)[C@H](O)[C@H](O)[C@H]7O)[C@@](C)(C=O)C6CC[C@@]5(C)[C@]3(C)C[C@H]4O)O[C@H](C)[C@@H]2OC2OC(C)C(OC3OCC(O)C(O)C3O)C(O)C2O)C(O)C(O)C1O (stereo partly drawn)
inactive: outcome (NIH3T3) inactive [at 9.27 µM] | activity change, negative = cytotoxicity (C33A) 2.48% [at 6.55 µM] | activity change, negative = cytotoxicity (CAOV3) 7.91% [at 6.55 µM] | activity change, negative = cytotoxicity (CASKI) 19.4% [at 6.55 µM] | activity change, negative = cytotoxicity (Es-2) -0.176% [at 6.55 µM] | activity change, negative = cytotoxicity (HeLa) 18.4% [at 6.55 µM] | activity change, negative = cytotoxicity (Hek293T) 1.68% [at 6.55 µM] | activity change, negative = cytotoxicity (JEG-3) 0.0438% [at 6.55 µM] | activity change, negative = cytotoxicity (OV90) 6.42% [at 6.55 µM] | activity change, negative = cytotoxicity (PA-1) -6.4% [at 6.55 µM] | activity change, negative = cytotoxicity (SKOV3) -2.08% [at 6.55 µM] | activity change, negative = cytotoxicity (Tov-21-G) 5.64% [at 6.55 µM] | activity change, negative = cytotoxicity (Tov112D) 10.7% [at 6.55 µM]

CC(=O)NC1C(OC2CCC3(C)C(CCC4(C)C3CC=C3C5CC(C)(C)CCC5(C(=O)O)C(O)CC34C)C2(C)C)OC(CO)C(O)C1O (stereo not drawn)
inactive: outcome (NIH3T3) inactive [at 17.4 µM] | Potency (C33A) | Potency (CAOV3) | outcome (CASKI) | Potency (Es-2) | Potency (HeLa) | Potency (Hek293T) | Potency (JEG-3) | Potency (OV90) | Potency (PA-1) | Potency (SKOV3) | Potency (Tov-21-G) | Potency (Tov112D)

CC(=O)[C@@H]1C[C@H](C(C)(C)O[C@@H]2O[C@H](CO)[C@@H](O)[C@H](O)[C@H]2O)CC[C@@]2(CO)OC(=O)C[C@@H]12
inactive: outcome (NIH3T3) inactive [at 17.4 µM] | Potency (C33A) | Potency (CAOV3) | outcome (CASKI) | Potency (Es-2) | Potency (HeLa) | Potency (Hek293T) | Potency (JEG-3) | Potency (OV90) | Potency (PA-1) | Potency (SKOV3) | Potency (Tov-21-G) | Potency (Tov112D)
